Tau ThT inhib = tau fibrillization inhibition (ThT binding) | AID 1460 | Potency, µM (top dose mostly 57.4 µM), for inactives: at the highest dose activity, negative = inhibition, actives largely listed as inhibitors | recombinant tau K18 P301L, heparin-induced fibrillization, ThT fluorescence | P10636 | 2.1% of 270,000 active; also: nearly all actives have a fitted effect of over 55% in size
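Heparin-induced (20 uM) aggregation of recombinant human K18 P301L tau, 15 uM unlabeled with 0.24 uM labeled, pH 7 acetate buffer, 6 hr at 37 C with compound. Fibrils quantified by 30 uM ThT fluorescence after 1 hr ambient incubation.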
NPSR antagonist = blocks cAMP signaling of the human neuropeptide S receptor; CHO-NPSR cells, cAMP TR-FRET, antagonist mode; Potency, µM (titrated, usually from 38.3 µM), for the others: at the top dose activity change, negative = inhibition, hits mostly inhibitors; 1% of 220,000 active; AID 1461; also: nearly all actives have a fitted effect of over 50% in size
ALDH1A1 inh = ALDH1A1 (human) enzyme inhibition | P00352 | Purified ALDH1A1, NADH fluorescence, propionaldehyde substrate | Potency, µM (titrated, usually from 75.3 µM), without a hit: at the top dose activity, negative = inhibition, most hits filed as inhibitors | 7.3% of 220,000 active; active = well fitted inhibition curve with a large enough effect, not every such curve was filed as active; inconclusive = small, poorly fitted or top-dose-only effect, or another doubt; inactive = no such curve, though single readings can be large or run the other way;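 also: plate controls were no enzyme wells and a reference inhibitor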
Target sequence (P00352 whole entry, looked up): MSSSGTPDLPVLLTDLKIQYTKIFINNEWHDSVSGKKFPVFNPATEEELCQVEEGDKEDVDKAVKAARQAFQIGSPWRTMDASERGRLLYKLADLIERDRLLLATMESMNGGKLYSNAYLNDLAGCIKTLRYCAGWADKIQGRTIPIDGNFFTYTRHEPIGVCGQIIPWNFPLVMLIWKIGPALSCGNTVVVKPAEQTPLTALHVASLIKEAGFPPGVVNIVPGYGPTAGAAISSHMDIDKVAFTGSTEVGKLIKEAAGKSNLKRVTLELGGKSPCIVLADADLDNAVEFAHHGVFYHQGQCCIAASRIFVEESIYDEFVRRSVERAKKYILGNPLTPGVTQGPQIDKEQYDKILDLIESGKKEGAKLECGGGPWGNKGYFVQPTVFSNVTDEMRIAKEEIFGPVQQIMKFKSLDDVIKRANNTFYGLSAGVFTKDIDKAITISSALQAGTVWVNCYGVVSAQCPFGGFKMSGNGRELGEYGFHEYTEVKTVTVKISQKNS
HPGD block = blocks human HPGD enzyme activity; P15428; purified HPGD, NADH fluorescence kinetic, PGE2 substrate; Potency, µM, inactives show at the top dose activity change, negative = inhibition, usual class: inhibitors; 4.3% of 150,000 active; active = well fitted inhibition curve with a large enough effect, not every such curve was filed as active; inconclusive = small, poorly fitted or top-dose-only effect, or another doubt; inactive = no such curve, though single readings can be large or run the other way
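NADH formation kinetics: reaction with 30 uM PGE2 and 1 mM NAD+ (final), 20 nM enzyme, Tris-HCl pH 8 with Tween 20, after 15 min compound preincubation at room temperature. Fluorescence change, last versus first of five reads.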
Tau fluor counter = counter-screen for tau fibril formation inhibitors. tau K18 P301L (four-repeat tau fragment) Alexa594 fluorescence, heparin fibrillization. Potency, µM (highest dose often 57.7 µM), inactives show at the top dose activity change, negative = decrease. 0.93% of 280,000 active; also: nearly all actives have a fitted effect of over 55% in size
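Human K18 P301L tau (15 uM unlabeled plus 0.24 uM Alexa 594-labeled, final) in 100 mM sodium acetate pH 7 was mixed with compound and 20 uM heparin and incubated 6 hr at 37 C.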
Tau FP inhib = inhibitors of human tau fibril formation. K18 P301L tau heparin fibrillization, Alexa594 FP, 6 h. Potency, µM (series often up to 57.7 µM), for the others: top-dose activity, negative = inhibition, hits mostly inhibitors. 0.39% of 280,000 active; also: nearly all actives have a fitted effect of over 55% in size
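Quantitative HTS format: compounds meet 15 uM recombinant K18 P301L tau and Alexa 594-tau tracer in 100 mM sodium acetate pH 7; 20 uM heparin triggers fibrillization at 37 C over 6 hr; FP gives the signal.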
* = called active by the depositor; ? = inconclusive; / = no result shown; ! = not confirmed by another sample; [ ] = remark or other dose. Only some compounds are listed: those with a hit (about 9.5% of all), similar ones and a draw of the others. Unless noted, calls follow the shape of the dose curve; as a rule, active = well fitted curve in the direction sought with a large enough effect; inconclusive = small, poorly fitted or top-dose-only effect, or another doubt; inactive = no such curve, though single readings can be large; an effect the other way counts as inactive or inconclusive. Unless noted, % is scaled to controls: 0 for no effect and ±100 for the full control effect; potency is read from the fitted curve at half-maximal effect.

SMILES | Tau ThT inhib | NPSR antagonist | ALDH1A1 inh | HPGD block | Tau fluor counter | Tau FP inhib
Cc1nc2cc(C(=O)N3CCC4(CC3)OCCO4)ccc2n1-c1cccc(F)c1 | -8% | -14%[46.1 µM] | 25µM* | 2.8µM* | -7% | -2%
O=c1c2ccccc2nc(-c2ccco2)n1-c1ccccn1 | -5% | -3%[46.1 µM] | -6% | -2% | -3% | -3%
COc1ccc(OCC#CCN2CCCCCC2)cc1 | -9% | 12% | 22µM* | / | -9% | -1%
c1ccc2c(c1)CCCC2 | / | / | -16% | -7% | / | /
CC(=O)c1ccc(Oc2ccc(C(=O)c3ccc(C)c(C)c3)cc2[N+](=O)[O-])cc1 | 1% | -14% | 0.79µM* | 7.1µM* | -2% | 1%
Oc1ccc(Cl)cc1Cc1ccccc1 | / | / | -5% | 10µM* | / | /
CC1CCN(CC(=O)c2ccccc2Cl)CC1 | ? | 5%[46.1 µM] | ? | -6% | -9% | -5%
COc1ccc(C(O)P(=O)(OC2CCCCC2)c2ccc(N(C)C)cc2)cc1OC (centres undefined) | -9% | -9%[46.1 µM] | -3% | -14% | -3% | ?
N#CC(Cl)Cl | / | / | 18µM* | -10% | / | /
O=C(O)c1ccccc1Nc1cccc(C(F)(F)F)c1 | -14% | -16% | 9% | 28µM*! | ? | 13%
O=Cc1cn(Cc2cccc([N+](=O)[O-])c2)c2ccccc12 | 12% | -9% | 4µM* | -17% | -4% | -2%
CCN1C[C@@]2(COC)[C@H]3[C@@H](OC)[C@H]4C1[C@@]3([C@H](OC)C[C@@H]2O)[C@H]1C[C@@]2(O)[C@@H](OC(=O)c3ccccc3)[C@@H]1[C@@]4(OC(C)=O)[C@H](O)[C@@H]2OC | / | / | 1%[20.9 µM] | -6% | / | /
N#CSCSC#N | / | / | 0.11µM* | 6.3µM* | / | /
CCOC(=O)c1ncc2[nH]c3ccc(OCc4ccccc4)cc3c2c1COC | ? | / | ? | ? | 4µM*[quencher] | -16%
CC(C)CN1CCCC2(CCN(C(=O)Oc3ccccc3)CC2)C1 | / | / | -5% | -12% | / | /
CC(=O)[C@H]1CC[C@H]2[C@@H]3CCC4=CC(=O)CC[C@]4(C)[C@H]3CC[C@]12C | ? | -25% | 11µM*! | 0% | -22% | 5%
C=C(Cl)Cl | / | / | -5% | -5% | / | /
O=[N+]([O-])c1ccc(F)c([N+](=O)[O-])c1 | / | / | 20µM* | -24% | / | /
COc1ccc(NC(=O)N2CCC3(CC2)CCN(C(=O)Oc2ccccc2)CC3)cc1 | / | / | 10µM* | -13% | / | /
CC(C)c1ccc(NC(=O)CN2C(=O)CN=C(c3ccccc3)c3ccccc32)cc1 | -9% | / | / | / | -12% | -15%
COc1cccc(-n2c(/C=C/c3ccc(O)c(O)c3)nc3ccccc3c2=O)c1 | ? | -6% | 25µM* | / | ? | 10%
COc1ccc(C(=O)Nc2ccccc2C(=O)NC(C(=O)NCc2ccco2)C(C)C)cc1 (centres undefined) | -11% | 26%[46.1 µM] | -1% | ? | -16% | ?
COc1ccc(NC(=S)NCCN2CCOCC2)cc1 | 1% | 7% | 1.3µM* | / | -3% | -3%
N#C/C(=C\c1ccc(O)c(O)c1)C(N)=S | 2.2µM* | / | 2.2µM* | 8.9µM* | ? | ?

Bioassay records: PubChem BioAssay, National Center for Advancing Translational Sciences (NCATS)
